The assay can be described thus: viability loss with induced miR-34 in A549 – imaging, A549 dox-inducible miR-34, nuclei and caspase counts, primary screen (AID 1347080). Note: test concentration not given here. To be noted: A549 miR-34 inducible, Hoechst nuclei count, 48 h.
Setting [1] is: stronger effect = lower value, cell number ratio, induced over uninduced.
Setting [2] is: measured here: relative caspase fold change +Dox/-Dox.
The mark [3] stands for this setting: measured here: total cells with miR-34 induction, stronger effect = lower value.
[4] abbreviates: measured here: total cells without miR-34 induction.

Calls of active or inactive are those of the source.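 Rule for the calls: active = compounds whose cell count with miR-34 switched on is under 0.7 times the count with it off; inactive = the rest.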

Regarding `CC(C)CCOc1ccc(N)cc1`, the fold change is 0.779 (inactive) under setting [1] and 2.13 under setting [2]. For the same compound, the cell count by setting is: under setting [3], 3780; under setting [4], 4850.

As to `CCOC(=O)c1c(Cc2cccc(Cl)c2)[nH]c2c1cc(O)c1ccccc12`, the fold change is 0.954 (inactive) under setting [1] and 1.94 under setting [2]. For the same compound, the cell count under setting [3] worked out at 4980 and the cell count under setting [4] is 5220.

For `CCCCC[C@H](O)/C=C/[C@@H]1[C@H](C/C=C\CCCC(=O)O)[C@H](O)C[C@H]1O`, the fold change runs as follows: under setting [1], 0.921 (inactive); under setting [2], 1.6. The compound further came in with a cell count under setting [3] of 5020 and a cell count under setting [4] of 5450.

Take `O=C(O)CCC/C=C/C[C@@H]1[C@@H](CC[C@@H](O)CCc2ccccc2)[C@H](O)C[C@@H]1O`: the fold change was 0.961 (inactive) under setting [1] and 1.3 under setting [2]. Further, the cell count under setting [3] came to 5820 and the cell count under setting [4] amounted to 6060.

As to `O=C(OCc1ccccc1)[C@H](O)c1ccccc1`, the fold change was 1.04 (inactive) under setting [1] and 0.545 under setting [2]. Moreover, the cell count under setting [3] worked out at 5580 and the cell count under setting [4] was determined as 5350.

As to `CCCCCCOC(=O)[C@@]1(O)CC2OC1(C)n1c3ccccc3c3c4c(c5c6ccccc6n2c5c31)C(=O)NC4` (stereo not given in full), the fold change under setting [1] was 0.758 (inactive) and the fold change under setting [2] was determined as 1.42. Besides, the cell count runs as follows: under setting [3], 4880; under setting [4], 6430.

As for `CCCCC[C@H](O)/C=C/[C@H]1[C@H](O)CC(=O)[C@@H]1C/C=C\CCCC(=O)OCC(O)CO` (stereo not given in full), the fold change runs as follows: under setting [1], 0.945 (inactive); under setting [2], 0.932. The cell count came to 5540 under setting [3] and 5860 under setting [4].

Regarding `CCCCC/C=C\C/C=C\CCCC/C=C\CCCC(=O)O`, the fold change runs as follows: under setting [1], 0.985 (inactive); under setting [2], 0.344. In addition, the cell count is 5360 under setting [3] and 5440 under setting [4].

As for `CCCCC/C=C/C/C=C/CCCCCCCC(=O)O`, the fold change under setting [1] was 1.12 (inactive) and the fold change under setting [2] stood at 0.989. In addition, the cell count was found to be 6880 under setting [3] and 6150 under setting [4].

With `CCCCC[C@](C)(O)/C=C/[C@H]1[C@H](O)CC(=O)[C@@H]1C/C=C\CCCC(=O)O`, the fold change by setting is: under setting [1], 0.915 (inactive); under setting [2], 1.22. Also, the cell count came to 5410 under setting [3] and 5910 under setting [4].

`CC(C)=CCC/C(C)=C/CC/C(C)=C/CC[C@]1(C)CCc2cc(O)c(C)c(C)c2O1`: the fold change by setting is: under setting [1], 0.98 (inactive); under setting [2], 0.749. The same compound showed a cell count under setting [3] of 5370 and a cell count under setting [4] of 5480.

For the compound `CCCCCCCC/C=C\CCCCCCCCCCCCCC(=O)NCCS(=O)(=O)O`, the fold change runs as follows: under setting [1], 0.871 (inactive); under setting [2], 0.338. The same compound gave a cell count under setting [3] of 5170 and a cell count under setting [4] of 5940.

Take `CCCCCCCCCCCCCCCCCCCCCCCC(=O)NCCS(=O)(=O)O`: the fold change is 0.987 (inactive) under setting [1] and 0.331 under setting [2]. Moreover, the cell count runs as follows: under setting [3], 5520; under setting [4], 5600.

As for `CCCCC[C@@](C)(O)/C=C/[C@H]1C(=O)C[C@H](O)[C@@H]1C/C=C\CCCC(=O)O`, the fold change under setting [1] was 0.936 (inactive) and the fold change under setting [2] is 1.24. Further, the cell count was 5370 under setting [3] and 5740 under setting [4].

Turning to `CC/C=C\C/C=C\C/C=C\C/C=C\CCCCCCC(=O)OCC`, the fold change was 0.858 (inactive) under setting [1] and 2.1 under setting [2]. The cell count under setting [3] is 5560 and the cell count under setting [4] is 6480.

As for `CC(C)c1cc2c(c(O)c1O)C13CCCC(C)(C)C1CC2OC3=O` (stereo not given), the fold change runs as follows: under setting [1], 0.942 (inactive); under setting [2], 1.02. Further, the cell count by setting is: under setting [3], 5390; under setting [4], 5730.

`NC(=O)CCC/C=C\C[C@@H]1[C@@H](/C=C/[C@@H](O)CCc2ccccc2)[C@H](O)C[C@@H]1O`: the fold change was 0.961 (inactive) under setting [1] and 1.58 under setting [2]. For the same compound, the cell count turned out to be 6210 under setting [3] and 6460 under setting [4].

For the compound `Cc1ccccc1C#Cc1ccc(CCC(=O)O)cc1`, the fold change is 1.11 (inactive) under setting [1] and 1.21 under setting [2]. The same compound gave a cell count under setting [3] of 6610 and a cell count under setting [4] of 5930.

In the case of `CC(C)=CCC/C(C)=C/CC/C(C)=C/CC[C@]1(C)CCc2cc(O)cc(C)c2O1`, the fold change reads like this: under setting [1], 0.922 (inactive); under setting [2], 1.06. For the same compound, the cell count runs as follows: under setting [3], 5270; under setting [4], 5720.

As to `CCCCC[C@@H](O)CC[C@H]1[C@H](O)CC(=O)[C@@H]1CCCCCCC(=O)O`, the fold change was 0.971 (inactive) under setting [1] and 1.47 under setting [2]. The compound further displayed a cell count under setting [3] of 5350 and a cell count under setting [4] of 5510.

In the case of `O=C1OC2(c3ccc(O)cc3Oc3cc(Oc4ccc(O)cc4)ccc32)c2ccccc21` (stereo not given), the fold change runs as follows: under setting [1], 0.956 (inactive); under setting [2], 1.49. Moreover, the cell count reads like this: under setting [3], 6230; under setting [4], 6520.

Regarding `NC1=NC(=O)/C(=C/c2ccc(O)cc2)S1`, the fold change is, setting by setting: under setting [1], 1.06 (inactive); under setting [2], 1.49. The cell count is, setting by setting: under setting [3], 6100; under setting [4], 5780.

Take `COc1cc([C@@H]2OC[C@@H](c3cc(OC)c(OC)c(OC)c3)O2)cc(OC)c1OC`: the fold change under setting [1] was 0.96 (inactive) and the fold change under setting [2] came to 0.869. In addition, the cell count reads like this: under setting [3], 5040; under setting [4], 5250.

In the case of `O=C1N[C@@H]2[C@@H](O)[C@@H](O)[C@H](O)[C@@H](CO)N2C1=O`, the fold change is 0.921 (inactive) under setting [1] and 0.979 under setting [2]. Also, the cell count under setting [3] stood at 4980 and the cell count under setting [4] stood at 5410.

In the case of `CCCCC[C@](C)(O)/C=C/[C@H]1C(=O)C[C@H](O)[C@@H]1C/C=C\CCCC(=O)O`, the fold change reads like this: under setting [1], 1.01 (inactive); under setting [2], 0.91. Moreover, the cell count was determined as 5200 under setting [3] and 5160 under setting [4].

Take `CC(C)=CCC/C(C)=C/CC/C(C)=C/C(O)P(=O)(O)O` (stereo not given): the fold change under setting [1] is 0.968 (inactive) and the fold change under setting [2] is 0.767. In addition, the cell count amounted to 5800 under setting [3] and 5990 under setting [4].

On to `CCCCCCCCCCCCCCNC(=O)C1CCCCC1`, for which the fold change under setting [1] was 0.905 (inactive) and the fold change under setting [2] amounted to 0.661. The cell count is 4920 under setting [3] and 5430 under setting [4].

Take `CC/C=C\C/C=C\C/C=C\C/C=C\CCCCC(=O)OC`: the fold change runs as follows: under setting [1], 0.976 (inactive); under setting [2], 1.08. The cell count is, setting by setting: under setting [3], 5040; under setting [4], 5160.

As for `CCc1c(OCCCCCC(C)(C)c2nn[nH]n2)cc(O)cc1C(C)=O`, the fold change is, setting by setting: under setting [1], 1.03 (inactive); under setting [2], 0.73. This compound also registered a cell count under setting [3] of 6030 and a cell count under setting [4] of 5840.

With `CC/C(=C\C(=N/O)C(N)=O)C(C)[N+](=O)[O-]` (stereo not given), the fold change is, setting by setting: under setting [1], 1.05 (inactive); under setting [2], 1.1. The cell count by setting is: under setting [3], 6540; under setting [4], 6230.

Source of the values: PubChem BioAssay.
